TAG inh = inhibitors of triacylglycerol accumulation, primary screen, cell-based, uHTS, fluorescence, H9c2; H9c2 cells, Nile Red lipid (TAG) fluorescence; cells loaded with 200 µM oleic acid; inhibition, % at 12.5 µM; 0.66% of 230,000 active; AID 651582, 2012;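 active = pattern-corrected inhibition of lipid staining of at least 50% with the nuclear-stain viability signal not falling by more than 50%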;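 note: 0% = DMSO wells and 100% = triacsin C control wells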
CRFR2-BP ag = agonists of CRF-BP/CRF-R2 complex, primary screen, cell-based, HEK293, calcium dye fluorescence, uHTS. calcium dye fluorescence (FLIPR); percent of saturating CRF peptide response. 0.46% of 350,000 active. AID 588473, 2011. activation, % at 13.2 µM. CRF-binding protein / CRF receptor 2 complex (human);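 active = activation of at least 50%, plus an integration ratio under a set limit after plate pattern correction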;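 note: plate controls were neutral control wells without compound for no effect and CRF at EC100 for full effect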
SKN-1 block = suppressors of acrylamide-induced Pgst-4::GFP reporter in worms, primary screen, SKN-1 inhibitor project, whole organism, uHTS, GFP/RFP fluorescence ratio, strain VP596. AID 624304, 2012. 0.49% of 360,000 active. C. elegans VP596 Pgst-4::GFP/RFP ratio, 24 h. inhibition, % at 21.8 µM;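 active = interference check ratio from 0.5 to 1.5 plus GFP to RFP signal ratio inhibition reaching or exceeding a fixed threshold, cut at about 30% in these data, passing the limit was not always enough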
iPSC survival up = enhancers of single-cell hiPSC survival, primary screen, ATPlite luminescence; 100% = ROCK inhibitor wells, 0% = DMSO; survival enhancement, % at 20 µM; 0.044% of 360,000 active; AID 602274, 2012; in the data active = survival enhancement above about 18%;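 note: cells exposed to compounds for 16 hours before the ATP read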
H9c2 protect = cardioprotection against H2O2-induced cell death, primary screen, uHTS, H9c2 cells, ATPLite luminescence; H9c2 cardiomyocytes, H2O2 injury protection, 2 h; protection from H2O2 cell death, % at 20 µM; 0.63% of 360,000 active; AID 588492, 2011;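 active = compounds giving at least 50% protection of heart cells from peroxide-induced death in the single-dose screen, raw or plate-pattern-corrected value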;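 note: 0% = DMSO wells with peroxide and 100% = DMSO wells without peroxide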
CRFBP-R2 block = antagonists of CRF-BP/CRF-R2 complex, primary screen, cell-based, HEK293, calcium dye fluorescence, uHTS. inhibition, % at 11.8 µM. CRF-induced calcium fluorescence. 0.59% of 350,000 active;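 active = inhibition of the ligand-induced calcium signal above about 50% at the single tested concentration, limit read from the data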
* hit, by the source's call. The list is not random: actives were taken first. Their share in the collection is about 2.5%.

What do the screens show for `CCC(=NCCc1c(C)[nH]c2ccccc12)C1=C(O)CC(c2ccccc2)CC1=O` (stereo not drawn)?
CRFR2-BP ag: -0.5; SKN-1 block: 12.8; iPSC survival up: -2.3; H9c2 protect: 3.3; CRFBP-R2 block: 21.0

Results for COC(=O)c1ccc2c(=O)n(CCCCCC(=O)NCCNC(C)=O)c(=O)[nH]c2c1 ?
TAG inh: 9.6; CRFR2-BP ag: 0.6; SKN-1 block: 1.1; iPSC survival up: 0.2; H9c2 protect: 1.9; CRFBP-R2 block: 1.0

How did Cn1cnc(S(=O)(=O)N2CCCCC2c2cc(C(=O)NCc3ccc(F)cc3)no2)c1 (stereo not drawn) do in these assays?
TAG inh: -4.7; SKN-1 block: 0.8; iPSC survival up: -0.2; H9c2 protect: -1.0

What do the screens show for `CC(=O)NC(c1cccc(F)c1)c1nc(/C=C/c2ccccc2)cs1` (stereo not drawn)?
TAG inh: -25.1; SKN-1 block: 28.0; iPSC survival up: 1.9; H9c2 protect: 3.0

How did Cc1cccc(NC(=S)NC(=O)Cc2ccccc2)c1C do in these assays?
CRFR2-BP ag: 70.7*; SKN-1 block: 3.8; iPSC survival up: -0.6; H9c2 protect: -7.8; CRFBP-R2 block: -26.8

What do the screens show for `CC(/C=N/N1CCN(c2ccccc2)CC1)=C\c1ccccc1`?
CRFR2-BP ag: 0.0; SKN-1 block: 3.8; iPSC survival up: 2.1; H9c2 protect: -3.6; CRFBP-R2 block: 10.8

What do the screens show for `CC(C)C(OC(=O)C1=Cc2ccccc2OC1)C(=O)NC1CCCC1` (stereo not drawn)?
CRFR2-BP ag: -0.6; SKN-1 block: 35.6*; iPSC survival up: 0.3; H9c2 protect: 0.1; CRFBP-R2 block: 5.1

What do the screens show for `CCc1ccc(NC(=S)NC(=O)CC(C)C)cc1`?
TAG inh: -1.4; CRFR2-BP ag: -1.1; SKN-1 block: 6.2; iPSC survival up: 0.1; H9c2 protect: -5.9; CRFBP-R2 block: -7.8

How did CC(=O)c1ccccc1OCC(O)CN1CCN(CCN2C(=O)c3cccc4cccc(c34)C2=O)CC1 (stereo not drawn) do in these assays?
TAG inh: -33.6; CRFR2-BP ag: 0.6; SKN-1 block: -14.1; iPSC survival up: -0.6; H9c2 protect: 58.4*; CRFBP-R2 block: -5.1

What do the screens show for `CCc1ccc(Nc2n[n+](-c3ccccc3)c(-c3ccc(N(CC)CC)cc3)s2)cc1`?
CRFR2-BP ag: 66.7*; SKN-1 block: 4.4; iPSC survival up: -2.1; H9c2 protect: -10.8; CRFBP-R2 block: -101.3

Results for CC[C@]12c3[nH]c4cc(CCC(=O)N(C)C)ccc4c3CCN1C(=O)[C@@H](CC(=O)NCC13CC4CC(CC(C4)C1)C3)C[C@@H]2C(=O)N1CCN(C(=O)c2ccco2)CC1 ?
TAG inh: 7.7; CRFR2-BP ag: -0.7; SKN-1 block: 1.6; iPSC survival up: 0.5; H9c2 protect: -3.3; CRFBP-R2 block: 2.9

What do the screens show for `CCN(CC)C(=O)CSc1ncnc2c1nnn2-c1ccc(OC)cc1`?
TAG inh: -8.4; CRFR2-BP ag: 1.4; SKN-1 block: 11.5; iPSC survival up: 1.6; H9c2 protect: -6.2; CRFBP-R2 block: 83.9*

What do the screens show for `COc1ccccc1-c1coc2cc(OC(=O)/C=C/c3ccccc3)ccc2c1=O`?
CRFR2-BP ag: 3.8; SKN-1 block: 10.7; iPSC survival up: -0.6; H9c2 protect: -3.7; CRFBP-R2 block: 5.1

Results for N#CCCn1c(SCC(=O)c2c[nH]c3ccccc23)nc2ccccc21 ?
TAG inh: 19.2; CRFR2-BP ag: -3.4; SKN-1 block: 4.0; iPSC survival up: -1.5; H9c2 protect: 51.1*; CRFBP-R2 block: 18.3

Results for NC(=O)c1ccc(NC(=O)COC(=O)c2c3c(nc4ccccc24)/C(=C\c2cccs2)CCC3)cc1 ?
CRFR2-BP ag: 1.4; SKN-1 block: -1.3; iPSC survival up: -2.3; H9c2 protect: 54.5*; CRFBP-R2 block: -19.2

How did Cc1onc(-c2ccccc2Cl)c1C(=O)N/N=C(\N)COc1ccc(Cl)cc1 do in these assays?
CRFR2-BP ag: -2.3; SKN-1 block: 6.4; iPSC survival up: -0.7; H9c2 protect: 60.2*; CRFBP-R2 block: -6.0

What do the screens show for `COc1ccc(NC(=O)c2ccco2)cc1NC(=O)c1cccc(F)c1`?
CRFR2-BP ag: 1.2; SKN-1 block: -13.0; iPSC survival up: -0.5; H9c2 protect: -2.8; CRFBP-R2 block: -2.8

How did CCCCC(CC)CN=C(N)NC(N)=NCCCCCCN=C(N)NC(N)=NCC(CC)CCCC (stereo not drawn) do in these assays?
TAG inh: 128.0; CRFR2-BP ag: 112.0*; SKN-1 block: 38.0*; iPSC survival up: -3.5; H9c2 protect: -44.9; CRFBP-R2 block: -70.5

What do the screens show for `CCCCNC(=O)c1ccc2nc(CC)c(N(CC)CCN(C)C)n2c1`?
TAG inh: 18.1; SKN-1 block: 10.6; iPSC survival up: 1.2; H9c2 protect: 5.8

What do the screens show for `CC(C)N1CCc2c(sc(NC(=O)c3ccco3)c2C(N)=O)C1`?
TAG inh: 6.4; CRFR2-BP ag: 27.2; SKN-1 block: 6.6; iPSC survival up: 0.5; H9c2 protect: 0.6; CRFBP-R2 block: 4.8

Results for CCCCN(C=O)c1c(CC)nc2c(OCc3ccccc3C)cccn12 ?
TAG inh: -4.9; SKN-1 block: -8.8; iPSC survival up: 0.0; H9c2 protect: 0.7

What do the screens show for `CCN(CC)S(=O)(=O)c1ccc(Nc2nc3ccccc3n3nnnc23)cc1`?
TAG inh: 27.1; CRFR2-BP ag: 3.4; SKN-1 block: 14.2; iPSC survival up: -1.6; H9c2 protect: 82.6*; CRFBP-R2 block: -19.2

How did COc1ccc(OC)c(/C=C/c2ccc3cccc(O)c3n2)c1 do in these assays?
SKN-1 block: 18.7; iPSC survival up: 0.0; H9c2 protect: 61.1*

Results for C=CCNc1ncnc2c1ncn2[C@H]1CN(CCc2ccccc2)C[C@@H](CO)O1 ?
TAG inh: 12.3; SKN-1 block: 30.0; iPSC survival up: 3.8; H9c2 protect: 5.9

Results for CC(=C/c1ccco1)/C=N/N1CCN(c2ccccc2)CC1 ?
CRFR2-BP ag: -0.6; SKN-1 block: 36.0*; iPSC survival up: -3.0; H9c2 protect: -3.1; CRFBP-R2 block: 20.0

What do the screens show for `O=C(Nc1cc2nn(-c3ccccc3)nc2cc1Cl)c1ccco1`?
TAG inh: 0.7; CRFR2-BP ag: -1.9; SKN-1 block: 45.1*; iPSC survival up: -1.7; H9c2 protect: -23.4; CRFBP-R2 block: -5.1

How did c1ccc2c(c1)CCCN2c1nc2ccccc2n2cnnc12 do in these assays?
TAG inh: 11.7; CRFR2-BP ag: 0.8; SKN-1 block: 1.4; iPSC survival up: -0.1; H9c2 protect: 53.8*; CRFBP-R2 block: 2.6

Results for Cc1ccc(NC(=O)CCNS(=O)(=O)c2cccc3nonc23)cc1 ?
TAG inh: -10.7; CRFR2-BP ag: -3.1; SKN-1 block: 0.2; iPSC survival up: 1.3; H9c2 protect: 1.2; CRFBP-R2 block: 9.4

Results for O=C(Nc1cccnc1)c1sc(Nc2ccccc2)nc1-c1ccccc1 ?
CRFR2-BP ag: 5.9; SKN-1 block: 8.6; iPSC survival up: -1.4; H9c2 protect: 65.3*; CRFBP-R2 block: -84.0

High-throughput results deposited in PubChem by Sanford-Burnham Center for Chemical Genomics.
